Hits are enriched below; roughly 9% of the tested compounds scored in any of these assays.
G9a inh: qHTS Assay for Inhibitors of Histone Lysine Methyltransferase G9a; Histone-lysine N-methyltransferase EHMT2 (Homo sapiens), Q96KQ7; AID 504332, 2011; Potency, µM (titrated, usually from 102 µM), inactives show top-dose activity, negative = inhibition, usual class: inhibitors; actives 8.8% (n = 350,000); G9a H3K9 monomethylation, AlphaScreen, 2 h; further: on the % scale 0 is the no-effect control and ±100 the full control effect; nearly all actives have a fitted effect of over 75% in size
Target sequence (Q96KQ7 913-1193 limits assumed): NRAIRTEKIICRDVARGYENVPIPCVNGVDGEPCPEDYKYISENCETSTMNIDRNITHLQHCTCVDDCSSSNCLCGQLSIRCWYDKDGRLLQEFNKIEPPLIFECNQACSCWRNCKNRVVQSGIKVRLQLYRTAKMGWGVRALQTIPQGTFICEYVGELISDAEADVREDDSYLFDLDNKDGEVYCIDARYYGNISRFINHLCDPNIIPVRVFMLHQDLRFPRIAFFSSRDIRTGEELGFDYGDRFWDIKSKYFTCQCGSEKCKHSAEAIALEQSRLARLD
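G9a (20 nM) preincubated 15 min RT with compounds, then 500 nM biotinylated H3K9 peptide and 20 uM SAM added; 2 h RT reaction. Monomethyl-H3K9 product detected by AlphaScreen with anti-H3K9me1 antibody, streptavidin donor and anti-rabbit IgG acceptor beads.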
HP1b chromo inh: HTS for Inhibitors of HP1-beta Chromodomain Interactions with Methylated Histone Tails. actives 0.56% (n = 390,000). AID 540317, 2011. Potency, µM (highest dose often 114 µM), for the others: at the top dose activity change, negative = inhibition, most hits filed as inhibitors. AlphaScreen HP1-beta / biotin-H3K9me3 peptide binding; further: nearly all actives have a fitted effect of over 70% in size
Target sequence (P83916 whole entry, looked up): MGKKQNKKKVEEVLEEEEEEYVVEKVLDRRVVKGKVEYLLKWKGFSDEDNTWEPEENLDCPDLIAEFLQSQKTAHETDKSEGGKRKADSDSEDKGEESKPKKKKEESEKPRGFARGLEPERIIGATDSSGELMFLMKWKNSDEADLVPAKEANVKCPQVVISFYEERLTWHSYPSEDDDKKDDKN
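HP1-beta protein (50 nM final) preincubated 30 min at room temperature with biotinylated H3(1-18)K9me3 peptide (50 nM) in PBS pH 7.4, 0.01% Tween-20, then compound added for 30 min. AlphaScreen streptavidin donor/nickel chelate acceptor beads (10 ug/mL final), 30 min dark, luminescence read.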
JMJD2A Tudor: qHTS Assay for Inhibitors of JMJD2A-Tudor Domain; Lysine-specific demethylase 4A (Homo sapiens), O75164; AlphaScreen JMJD2A-Tudor / H3K4me3 peptide binding; Potency, µM (titrated, usually from 114 µM), for the others: top-dose activity change, negative = inhibition, most hits filed as inhibitors; actives 4.4% (n = 390,000); AID 504339, 2011; further: on the % scale 0 is the no-effect control and ±100 the full control effect; nearly all actives have a fitted effect of over 50% in size
PLK1 PBD inh: qHTS for Inhibitors of PLK1-PDB (polo-like kinase 1 - polo-box domain): Primary Screen; Potency, µM, for the others: max response, negative = inhibition, most hits filed as inhibitors; actives 2.8% (n = 360,000); Serine/threonine-protein kinase PLK1 (Homo sapiens), P53350; Plk1 PBD binding of FITC phosphopeptide, fluorescence polarization; further: series mostly up to about 57 µM; on the % scale 0 is the no-effect control and ±100 the full control effect; nearly all actives have a fitted effect of over 65% in size
BAZ2B block: qHTS Assay for Inhibitors of BAZ2B | Bromodomain adjacent to zinc finger domain protein 2B (Homo sapiens), Q9UIF8 | AlphaScreen BAZ2B-H3K14Ac peptide displacement | Potency, µM (series often up to 114 µM), without a hit: at the highest dose activity change, negative = inhibition, most hits filed as inhibitors | actives 4.4% (n = 360,000); further: on the % scale 0 is the no-effect control and ±100 the full control effect; nearly all actives have a fitted effect of over 60% in size
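Inhibition is scored as reduced AlphaScreen emission. The BAZ2B/b-H3(5-23)K14Ac complex (50 nM each) in PBS pH 7.4, 0.01% Tween-20 meets compound (up to 110 uM) for 30 min at RT before bead addition.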
12-LOX inh: Primary qHTS assay for inhibitors of human arachidonate 12S-lipoxygenase (ALOX12): Round 2; Polyunsaturated fatty acid lipoxygenase ALOX12 (Homo sapiens), P18054; purified 12hLO, xylenol orange hydroperoxide absorbance; Potency, µM (top dose mostly 108 µM), for the others: at the highest dose activity change, negative = inhibition, usual class: inhibitors; actives 1.1% (n = 580,000); AID 1671190, 2021; further: on the % scale 0 is the no-effect control and ±100 the full control effect
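Purified human 12hLO (150 nM final) in 25 mM Hepes, 0.01% Triton X-100, pH 7.0 was preincubated 15 min at room temperature with compound. Then 40 uM arachidonic acid was added, 30 min. Hydroperoxide was read by Fe-XO absorbance ratio 573/405 nm.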
* hit, by the source's call; ? = inconclusive; . = no result given; [ ] = another dose, or the depositor's remark. The call rests on the fitted dose curve; in most records, active means well fitted curve in the direction sought with a large enough effect; inconclusive means small, poorly fitted or top-dose-only effect, or another doubt; inactive means no such curve, though single readings can be large; an effect the other way counts as inactive or inconclusive. Potency means the concentration at half of the fitted maximal effect.

SMILES	G9a inh	HP1b chromo inh	JMJD2A Tudor	PLK1 PBD inh	BAZ2B block	12-LOX inh
CN(C(=O)CO/N=C/c1ccc(Cl)cc1)c1ccccc1	5.4%	16.5%	-1.5%	-7.1%	9.2%	-3.0%
COC(=O)c1ccccc1S(=O)(=O)N(CCCN1CCOCC1)Cc1cccs1	7.94µM*	?	7.94µM*	-11.4%	50.1µM*	21.7%
COc1ccc(NC(=O)/C=C/c2ccccc2[N+](=O)[O-])c(OC)c1	-9.1%[59 µM]	?	-23.2%	-6.1%	-36.4%	14.2%
Cc1ccccc1C(=O)NC(=S)Nc1ccc(S(=O)(=O)N(C)c2ccccc2)cc1	10.8%[2.33 µM]	-21.3%	-15.8%[11.4 µM]	26.7µM*	-2.3%	?
COCCn1ccc2ccc(C(=O)NC3CCCc4c3[nH]c3ccccc43)cc21 (stereo not given)	.	.	.	.	.	39.8µM*
O=C(NCc1nnc2ccc(-c3ccccc3)nn12)C1CCCCC1	.	.	.	.	.	56.6%
Cn1cccc1C(=O)NCc1ccc(Cl)cc1	44.7µM*	-26.3%	-35.3%	-3.5%	?	4.9%
CCC1CCc2c(sc(N)c2C(N)=O)C1 (stereo not given)	.	-17.4%	?	?	.	?
O=C1CC(Nc2ccc3ccccc3c2)C(=O)N1Cc1ccccc1 (stereo not given)	?	31.1%	-24.4%[57.1 µM]	-13.1%	-34.9%	-13.0%
Cc1cc(Br)ccc1OCCOCCN1CCCC1	.	2.4%	25.1µM*	-5.0%	?	-2.5%
C#CCOCCOCCOCCNc1nc(N2CCN(C(=O)[C@H](CCC(=O)O)n3cc(C(N)Cc4ccc(O)cc4)nn3)CC2)nc(N2CCN(C(=O)[C@H](Cc3ccc(O)cc3)n3cc(C(N)CC(C)C)nn3)CC2)n1 (stereo not given in full)	?	.	.	.	35.5µM*	.
O=C(Nc1nn[nH]n1)c1cccc(Oc2ccccc2)c1	39.8µM*	29.9%	?	-9.7%	11.9%	27.6%
O=C(Nc1nc2ccc(Cl)cc2s1)c1ccco1	-30.9%[59 µM]	21.8%	-6.8%	0.1%	2.5%	17.7%
Cc1ccc(NC(=O)CSc2nnc(C)c(=O)[nH]2)cc1	3.9%[59 µM]	56.0%	-8.6%	.	-22.5%	-6.3%
CCN1CCN(c2ccc(NC(=O)c3ccc4c(c3)OCCO4)cc2C)CC1	7.94µM*	0.9%	-15.6%	-0.7%	?	?
COc1ccc(S(=O)(=O)Nc2nc3ccccc3nc2Nc2cccc(C(=O)O)c2)cc1	44.7µM*	53.5%	-6.0%	?	-18.9%[57.1 µM]	15.1%
O=C(COc1ccc2c(c1)CCC2)NCc1cccc(Cl)c1	-9.8%	63.4%	20.9%	20.8%	52.3%	-24.2%
CCNC(=O)c1sc(=S)n(-c2ccc(C)cc2)c1N	31.6µM*	?	-18.8%	?	-29.9%	?
O=C(NCc1ccc(F)cc1)c1noc2c1CCCC2	.	2.7%	-11.7%	-8.9%	5.3%	-13.4%
Cc1ccc2nc(-c3ccc(NC(=O)CN4C(=O)c5ccccc5C4=O)cc3)sc2c1	-17.6%[59 µM]	35.4%	-9.3%	-3.3%	10.7%	-25.0%
CC(C)C(NC(=O)c1cccc(S(=O)(=O)N2CCOCC2)c1)C(=O)NCc1ccc(Cl)cc1 (stereo not given)	24.4%[2.33 µM]	68.2%	-11.0%	1.2%	9.7%	-6.1%
CCc1nnc(NC(=O)CSc2ccc(-c3ccc(C)cc3)nn2)s1	50.1µM*	19.6%	-33.8%	-15.0%	-28.4%	-4.2%
COC(=O)c1c(C)cccc1NCC(=O)NC(=O)NC1CC1	.	.	.	.	.	-17.7%
COC(=O)c1ccc(N/C(=N/S(=O)(=O)c2ccccc2)c2ccccc2)cc1	-2.9%	27.4%	-15.6%	1.3%	-0.4%	-29.2%

Assay outcomes: PubChem BioAssay, National Center for Advancing Translational Sciences (NCATS)
